# Sampled rows, rich in hits. Any-hit rate of the full collection: about 5.8%.
# 12-LOX inh – ALOX12 (human) lipoxygenase inhibition | P18054 | 580,000 tested, 1.1% active | purified 12hLO, xylenol orange hydroperoxide absorbance | Potency, µM (series often up to 108 µM), for the others: at the top dose activity change, negative = inhibition, hits mostly inhibitors; also: % is scaled to controls: 0 for no effect and ±100 for the full control effect
# Target sequence (P18054 whole entry, looked up): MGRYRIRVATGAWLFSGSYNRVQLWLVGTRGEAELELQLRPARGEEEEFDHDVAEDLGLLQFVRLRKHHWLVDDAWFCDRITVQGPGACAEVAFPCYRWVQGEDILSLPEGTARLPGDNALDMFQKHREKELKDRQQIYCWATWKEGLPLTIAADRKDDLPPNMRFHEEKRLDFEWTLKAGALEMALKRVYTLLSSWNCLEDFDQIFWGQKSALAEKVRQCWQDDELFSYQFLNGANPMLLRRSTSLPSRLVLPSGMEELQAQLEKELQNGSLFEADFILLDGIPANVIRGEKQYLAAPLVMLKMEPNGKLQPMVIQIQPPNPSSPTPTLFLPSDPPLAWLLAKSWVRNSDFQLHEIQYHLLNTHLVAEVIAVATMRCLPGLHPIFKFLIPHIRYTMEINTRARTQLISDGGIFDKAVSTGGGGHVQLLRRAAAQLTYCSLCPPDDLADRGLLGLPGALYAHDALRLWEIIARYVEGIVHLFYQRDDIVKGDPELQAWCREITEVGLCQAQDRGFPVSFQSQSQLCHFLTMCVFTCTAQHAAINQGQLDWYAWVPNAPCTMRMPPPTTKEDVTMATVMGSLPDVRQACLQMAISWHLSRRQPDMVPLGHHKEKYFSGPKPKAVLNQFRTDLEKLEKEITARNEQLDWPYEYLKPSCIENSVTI
#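 Purified human 12hLO at 150 nM in 25 mM Hepes, 0.01% Triton X-100, pH 7.0, preincubated 15 min at room temperature with compound. Reaction started with 40 uM arachidonic acid, 30 min at room temperature. Hydroperoxide measured by Fe-xylenol orange, 573/405 nm absorbance ratio.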
# KB-3-1 tox – KB-3-1 parental cell cytotoxicity; KB-3-1 viability, CellTiter-Glo ATP luminescence, 72 h; Potency, µM (top dose mostly 46.1 µM), most hits filed as cytotoxic; 400,000 tested, 1.4% active; AID 1347075; also: % is scaled to controls: 0 for no effect and ±100 for the full control effect; nearly all actives have a fitted effect of over 60% in size
#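 Multi-concentration cytotoxicity screen in KB-3-1 cells grown in DMEM lacking phenol red with 10% FBS. After 72 h at 37 °C with compound, ATP-dependent luminescence was recorded.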
# KB-V1 cytotox – kills drug-selected multidrug resistant KB-V1 cells; 400,000 tested, 3.4% active; KB-V1 MDR cells viability, CellTiter-Glo, 72 h; Potency, µM (titrated, usually from 46.1 µM), usual class: cytotoxic; also: % is scaled to controls: 0 for no effect and ±100 for the full control effect; nearly all actives have a fitted effect of over 60% in size
#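 qHTS viability screen in drug-selected KB-V1 MDR cells: 72 h compound treatment at 37 degrees C, ATP luminescence end point.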
# PINK1 modulator – changes PINK1 expression; AID 624263; PINK1 immunofluorescence, high-content cytometry, 24 h; Potency, µM (titrated, usually from 76.6 µM), inactives show top-dose activation (PINK1 increase), usual class: activators; 410,000 tested, 0.2% active; active = well fitted activation curve with a large enough effect; inconclusive = small, poorly fitted or top-dose-only effect; cell line not stated here; also: % of control where 0% means no effect; nearly all actives have a fitted effect of over 65% in size
#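 PINK1 protein level read as immunofluorescence by microplate cytometer in a fixed, stained stable cell line after 24 h exposure to five compound concentrations, with CCCP as control.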
# MCF10A rereplic – induces DNA re-replication in MCF 10a normal breast cells. 350,000 tested, 2.9% active. AID 624296. Potency, µM (titrated, usually from 46.1 µM), inactives show at the top dose activity, positive = re-replication, hits mostly activators. MCF 10A DNA re-replication, Hoechst nuclear intensity, 48 h; also: % of control where 0% means no effect; nearly all actives have a fitted effect of over 50% in size
# SW480 rereplic – DNA re-replication induction in SW480 cells; SW480 DNA re-replication, Hoechst DNA content imaging, 48 h; Potency, µM (titrated, usually from 46.1 µM), inactives show top-dose re-replication activation, most hits filed as activators; 340,000 tested, 1.8% active; AID 624297; also: % of control where 0% means no effect; nearly all actives have a fitted effect of over 55% in size
#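 Treated cells incubate 48 hr (37 C, 5% CO2), are stained 40 min with Hoechst, and nuclear fluorescence is enumerated; a rise in nuclei with high DNA signal marks re-replication.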
# Active calls of the source: *; i = inactive; ? = inconclusive; · = not tested or not shown; [ ] = another dose, or the depositor's remark. Unless noted, calls follow the shape of the dose curve; as a rule, active = well fitted curve in the direction sought with a large enough effect; inconclusive = small, poorly fitted or top-dose-only effect, or another doubt; inactive = no such curve, though single readings can be large; an effect the other way counts as inactive or inconclusive. Potency is read from the fitted curve at half-maximal effect.
SMILES,12-LOX inh,KB-3-1 tox,KB-V1 cytotox,PINK1 modulator,MCF10A rereplic,SW480 rereplic
Cc1nc2ncnn2c(Nc2ccc3c(c2)OCO3)c1Cc1ccccc1,4.6%,?,16.4µM*,0.8%[38.3 µM],21.0%,17.1%
COc1ccc(N(C(=O)c2snc(C(N)=O)c2N)C(C(=O)NC2CCCC2)c2ccc3ncccc3c2)cc1 (configuration not stated),4.3%,i,i,-2.1%,?,?
Cc1ccc(S(=O)(=O)Nc2cccc(C(=O)NCC(c3ccco3)N3CCCC3)c2)cc1F (configuration not stated),-11.2%,?,?,1.6%,20.7%,23.1µM*
O=C(CNC(=S)N(CCCN1CCOCC1)Cc1cccs1)NCCCN1CCOCC1,1.8%,i,i,-2.2%,-0.4%,2.0%
Cc1cc(NC(=O)CSc2ccccc2)no1,-24.3%,i,i,-1.4%,0.1%,-12.8%
O=C(O)c1ccc(N/N=C/c2ccc3c(c2)OCO3)cc1,?,20.6µM*,?,-1.1%,3.2%,9.9%
CCOc1ccc(C(O)(c2ccccc2OC)C(CN2CCCC2)c2ccccc2)cc1 (configuration not stated),-29.3%,?,i,4.4%,?,-38.7%
CCCc1ccc(C(=O)/C=C/c2cc(OC)c(OC)c(OC)c2)cc1,-14.8%,·,·,·,·,·
COCCNC(=S)N1CCC2CC1c1cc(-c3ccc4c(c3)OCO4)ccc12 (configuration not stated),28.2µM*,i,i,2.3%,·,·
O=C(CSc1nc2sccc2c(=O)n1-c1ccccc1)NC1CCCC1,-12.6%,·,·,·,·,·
CC(C)(C)c1ccccc1NC(=O)COc1ncnc2ccccc12,-55.8%,·,·,·,·,·
COc1ccc(OC)c(CNC(=O)c2cc(Br)ccc2O)c1,-39.2%,·,·,·,·,·
O=C(Nc1ccc(N2CCOCC2)c(S(=O)(=O)Nc2ccccc2Cl)c1)c1ccc(F)cc1,?,?,?,0.2%,?,17.1%
CN1CCN(Cc2ccc(-c3ccc(C(C)(C)C#N)cc3)nc2)CC1,20µM*,·,·,·,·,·
CC(NCc1ccccc1)C(=O)C12CC3CC(CC(C3)C1)C2 (configuration not stated),-19.2%,·,·,·,·,·
O=C(c1cccs1)N1CCN(C(=O)c2cccs2)C1=S,?,14.6µM*,2.91µM*,-1.7%,5.8µM*,16.4µM*
O=C(COc1ccc([N+](=O)[O-])cc1)N(Cc1ccccc1)Cc1ccccc1,-6.0%,i,18.4µM*,-0.4%,1.0%,-0.8%
O=C(CSCc1ccccc1Br)N/N=C/c1ccc2c(c1)OCO2,-3.8%,i,?,1.4%,23.1%,-5.7%
O=C(Nc1ccc(F)c(F)c1F)c1n[nH]c(=O)c2ccccc12,-9.7%,·,·,·,·,·
COc1ccc(/C(C)=N\NS(C)(=O)=O)c(OC)c1,6.8%,i,i,-0.2%,-5.5%,0.581µM*
Cc1nnnn1CCCN1CCc2onc(-c3ccc(C(F)(F)F)cc3)c2C1,-25.8%,·,·,·,·,·
O=C(NC1CCCCC1)C(c1ccc(F)cc1)N(Cc1ccco1)C(=O)Cn1nnc2ccccc21 (configuration not stated),4.3%,i,i,14.1µM*,-6.6%,1.8%
CC(=O)Nc1cccc(NC(=O)C2(Cc3nc4ccccc4s3)CCCC2)c1,4.8%,·,·,·,·,·
COc1cccc(C(c2sc3nc(C)nn3c2O)N2CCc3ccccc3C2)c1 (configuration not stated),31.6µM*,i,i,2.2%,0.7%,-3.3%
Cc1ccc(-c2cc(-c3ccc(Cl)cc3)c(C#N)c(N)c2C#N)cc1,7.8%,·,·,·,·,·
SMILES,12-LOX inh,KB-3-1 tox,KB-V1 cytotox,PINK1 modulator,MCF10A rereplic,SW480 rereplic
O=C(c1ccc(Cl)cc1)C(CN1CCCC1)c1ccccc1 (configuration not stated),0.4%,?,i,-2.3%,4.11µM*,?
C=CCOc1cccc(NC(=O)CCc2ccccc2)c1,5.4%,·,·,·,·,·
CCc1nn(C(C)C(=O)N2CCN(c3ccc(OC)cc3)CC2)c(=O)c2cc3occc3n12 (configuration not stated),0.0%,9.2µM*,i,3.3%,?,?
Cc1c(Cc2ccc3c(c2)OCO3)sc(NC(=O)c2ccc3ccccc3c2)c1C(N)=O,19.4%,?,i,5.6%,14.6µM*,-1.9%
Cc1ccc(NC(=O)Cn2c(-c3ccc(F)cc3)cnc2SCC(=O)Nc2c(C)cccc2C)cc1,-11.4%,i,i,15.3%,4.61µM*,?
CCCCn1nc(NC(=O)c2cccc(Cl)c2)c2cc3ccccc3nc21,-3.8%,i,i,0.3%,·,·
O=C(CNC(=O)c1ccccc1Cl)NCCN1CCc2ccccc2C1,-27.7%,·,·,·,·,·
Cc1ccc2nc(SCn3nnc4ccccc4c3=O)[nH]c2c1,-9.8%,i,23.1µM*,4.5%,?,0.0%
Cc1ccc(OC(=O)c2oc3ccc(F)cc3c2C)c(C)c1,-5.3%,i,i,·,?,18.4µM*
Cc1cc2nc(CSc3ccc(NC(=O)c4ccccc4C(F)(F)F)cc3)cc(=O)n2o1,24.2%,·,·,·,·,·
Cn1c(O)c(/C=N/NC(=O)c2cc3ccccc3cc2O)c2ccccc21,-0.2%,?,i,?,20.6µM*,?
CCn1c(CCNC(=O)c2ccc(Cl)c(Cl)c2)nnc1SCCOc1ccc(OC)cc1,-0.6%,20.6µM*,5.8µM*,-1.2%[38.3 µM],-1.2%,-0.8%
CN(C)c1nc(=NCc2cccs2)ss1,15.8µM*,?,?,0.0%,?,?
Cc1ccc(CN2CCC[C@]3(N[C@H](c4ccc(C(F)(F)F)cc4)[C@@H]4C(=O)N(Cc5ccccc5)C(=O)[C@@H]43)C2=O)cc1,8.91µM*,?,i,1.8%,·,·
O=C(NC1CCCCCCC1)c1cc(C(F)(F)F)cc(C(F)(F)F)c1,0.6%,·,·,·,·,·
CCNC(=S)/N=C(\N)Nc1nc(C)c2cc(C)ccc2n1,?,?,9.2µM*,4.1%,6.3%,6.4%
O=c1c2ccccc2nnn1CSc1nc2ccccc2[nH]1,4.0%,i,i,5.7%,?,-0.1%
O=C(Nc1ccc2c(c1)CCC2)C1CCN(c2c3c(nc4ncnn24)CCC3)CC1,7.0%,?,?,-3.0%[38.3 µM],-3.3%,9.5%
CC1(C)Cc2c(ccc3ccccc23)C(CCl)N1 (configuration not stated),5.62µM*,·,·,·,·,·
CN1CCC(N(C)C(=O)/C=C/c2cn(-c3ccccc3)nc2-c2cccs2)CC1,36.6%,i,20.6µM*,-2.3%,?,3.0%

# Compound activity deposited in PubChem BioAssay by National Center for Advancing Translational Sciences (NCATS).
